Experimental data published in PubChem BioAssay AID2289 (National Center for Advancing Translational Sciences (NCATS), 2010).
About 3,300 (0.97%) of roughly 340,000 compounds were called active. Another 9% or so got no clear call; they are omitted. Calls follow the shape of the dose curve; as a rule, active = well fitted inhibition curve with a large enough effect; inconclusive = small, poorly fitted or top-dose-only effect, or effect the other way; inactive = flat fitted curve, though single readings scatter. The list shows a part of the results.

Test: qHTS Assay for Modulators of miRNAs and/or Inhibitors of miR-21; also: nearly all actives have a fitted effect of over 55% in size
Details: HeLa miR-21-FLuc reporter, luciferase luminescence, 48 h; actives lower the signal
Method in brief: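 Compounds were titrated across several concentrations (up to approximately 40 uM) and incubated 48 hours with HeLa miR-21-FLuc reporter cells (miR-21 target sequence downstream of FLuc, endogenous miR-21). Readout was firefly luciferase luminescence after lytic detection reagent.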
Potency is read from the fitted curve at half-maximal effect.

Potency, active:
O=C(Nc1nc2c(F)cc(F)cc2s1)c1ccc2c(c1)OCCO2 0.0826 µM
CN(C)/N=C/c1ccc(OS(=O)(=O)c2ccccc2)cc1 3.29 µM
Brc1ccccc1OCCCn1cnc2ccccc21 1.85 µM
C/C(=N\NC(=O)c1nn(C)cc1Br)c1ccc(NC(=O)c2ccncc2)cc1 18.5 µM
O=c1sc2ccccc2n1CCCOc1ccccc1 4.14 µM
Cc1cccc(OCC(=O)O/N=C(\N)c2ccccn2)c1 7.36 µM
Cc1ccoc1C(=O)Nc1cccc(Oc2ccccc2)c1 3.29 µM
CCC(=O)Nc1ccc2c(c1)ncn2-c1ccc(C)cc1 5.21 µM
Cc1ccccc1-c1nc(Cc2ccccc2)no1 14.7 µM
Brc1ccccc1/C=N/Nc1ccc2ccccc2n1 1.17 µM
Cc1ccc(NC(=O)CC(=O)c2ccccc2)cc1C 11.7 µM
O=c1c2ccccc2nnn1CSc1nc2ccccc2[nH]1 4.65 µM
C=CCN1N=C(/C=C/c2ccc(C)cc2)CCC1=O 10.4 µM
CC1Oc2ccccc2N(CC(=O)NCc2ccccc2)C1=O (configuration not stated) 9.27 µM
CCOC(=O)c1sc(-c2ccccc2)cc1N 3.98 µM
O=C(CCCC(=O)c1ccc(F)cc1)c1ccc(F)cc1 3.29 µM
C#Cc1cccc(NC(=O)CSc2nnc(-c3ccc(C(F)(F)F)cn3)o2)c1 4.14 µM
COc1ccc(C(=O)/C=C/c2ccc(OC)cc2OC)c(O)c1 6.56 µM
Cc1[nH]c2ccc(C(=O)N3CCCCC3)cc2c1C 2.07 µM
COc1cc(/C=N/OCC(=O)Nc2cc(C)cc(C)c2)ccc1OCc1ccc(Cl)cc1 2.93 µM
CN1CCc2c(sc(/N=C/c3cc(Cl)ccc3O)c2C#N)C1 6.56 µM
COc1ccccc1NC(=O)c1ccc2c(c1)OCO2 3.29 µM
O=C(NC12CC3CC(CC(C3)C1)C2)c1ccc(-c2cccc(Cl)c2)o1 1.47 µM
COc1cccc(NC(=O)C(=O)NCC(c2ccc3c(c2)OCO3)N2CCN(C)CC2)c1 (configuration not stated) 4.65 µM
C(=C\c1nc(-c2ccccc2)no1)/c1ccccc1 1.04 µM
C/C(=N\O)c1sc(-c2ccccc2)nc1C 1.85 µM
O=C(O)c1ccc(N/N=C/c2cccc(C(F)(F)F)c2)cc1 1.85 µM
O=C(COc1ccc(Br)cc1Br)NC(=S)Nc1cccc(CO)c1 1.65 µM
Fc1cccc(Cl)c1CNc1n[nH]c(-c2ccco2)n1 7.36 µM
COc1ccc(-c2c(C)nc3c(-c4ccccn4)cnn3c2N)cc1 0.261 µM
C(=N\N=C\c1cccs1)/c1cccs1 5.21 µM
CCn1cnc2cc(NCc3ccc(C)cc3)ccc21 5.21 µM
CN1CCc2c(sc3c2C(=O)NC(c2ccc(OC(=O)c4ccccc4)cc2)N3)C1 (configuration not stated) 9.27 µM
Cc1nc2sc(-c3ccccc3)cc2c(=O)n1/N=C/N(C)C 3.29 µM
CCc1ccc(CNc2ccc3c(c2)ncn3CC)cc1 5.21 µM
CCS(=O)(=O)N1Cc2ccccc2CC1C(=O)Nc1nc(C)cs1 (configuration not stated) 10.4 µM
CN(C)CCNC(=O)c1cc2c(s1)-c1ccccc1OC2 13.1 µM
Cc1ccc(NC(=O)C2Cc3ccccc3O/C2=N\O)cc1C (configuration not stated) 14.7 µM
COc1cccc(C(=O)/C=C/Nc2ccc(NC(C)=O)cc2)c1 11.7 µM
Cc1cccnc1Nc1nc(-c2ccc(O)cc2)cs1 3.29 µM
COc1ccc(Cn2c(C3CC3)nc3ccc(NC(C)=O)cc3c2=O)cc1 3.29 µM
Cc1cccc2c1-c1sc(C(=O)N3CCCCC3)cc1CO2 3.69 µM
COc1ccc(CCc2nnc(CCC(=O)NCc3cc(C(C)C)no3)o2)cc1 14.7 µM
N#Cc1c(N2CCCC2)nsc1-c1ccccc1 16.5 µM
Cc1ccc(C(=O)Cn2cnc3ccccc3c2=O)cc1 5.85 µM
COCCNc1oc(/C=C/c2ccccc2)nc1C#N 2.07 µM
O=C(NCc1csc(-c2cccs2)n1)C1CCCCC1 5.21 µM
Fc1cccc(CSc2ccc(-c3ccco3)nn2)c1 16.5 µM
COc1ccc(C(=O)Nc2ccccc2C(=O)O)cc1Cl 4.65 µM
COc1ccc(Cn2c(C3CC3)nc3ccc(NC(=O)C4CC4)cc3c2=O)cc1 1.47 µM
O=C(Nc1ccccc1)c1ccc(-c2ccccc2Cl)o1 3.69 µM
CN(C)C(=O)c1ccc(-c2cc(C(F)(F)F)nn2C)s1 6.56 µM
COc1cc(CNc2ccc(NC(C)=O)cc2)ccc1OCc1ccccc1C 7.36 µM
COC(=O)c1ccc(COn2nnc3ccccc32)cc1 1.31 µM
Cc1cc(Cl)c2oc(C(=O)N3CCN(c4cccc(C)n4)CC3)c(C)c2c1 4.65 µM
O=C(O)c1cc(N/N=C/C=C/c2ccccc2[N+](=O)[O-])ccc1Cl 3.29 µM
CC1SCC(NC(=O)c2ccc(Cl)cc2)CS1 (configuration not stated) 16.5 µM
O=C(O)c1ccccc1C(=O)NNc1cccc(Cl)n1 5.85 µM
COc1ccc(OCC(=O)N/N=C(\C)c2cc3ccccc3o2)cc1 18.5 µM
COc1ccc(Br)c(-c2nnc(CS(=O)(=O)c3ccccc3)o2)c1 14.7 µM
Clc1ccccc1SCc1nc2ccccc2[nH]1 7.36 µM
CC(C)c1ccc(NC(=O)C(c2ccccc2)N2CC(=O)Nc3ccccc32)cc1 (configuration not stated) 13.1 µM
Cc1ccc(N=c2sc(C)c(C)n2C)cc1 11.7 µM
COc1ccc(C(=O)NC(=S)Nc2ccccc2F)cc1 1.04 µM
Cn1c(CSc2nc3ccccc3s2)nc2ccccc21 4.14 µM
O=C(/C=C/c1cccs1)c1ccc(NC(=O)c2ccccc2F)cc1 13.1 µM
Cc1ccc(/C(N)=N/OC(=O)c2ccc3c(c2)OCO3)cc1 0.464 µM
O=C(O)c1cc(N/N=C/c2cccnc2)ccc1Cl 14.7 µM
CCc1nonc1NC(=O)c1oc2cc(C)c(C)cc2c1C 5.85 µM
COc1cccc(C(=O)Nc2ccc3c(c2)C(=O)c2ccccc2C3=O)c1 2.93 µM
Cc1nc2ccccc2nc(C)c1=NOCc1ccc(Cl)cc1Cl 16.5 µM
O=C(Nc1ccc(N2CCCC2)cc1)c1cccc(Cl)c1 0.329 µM
Cc1nc2ccc(NC(=O)c3ccco3)cc2s1 7.36 µM
N/C(=N\OC(=O)Cc1ccccc1)c1ccccc1Cl 5.85 µM
CNc1ccccc(-c2ccc3cc4c(cc3n2)OCO4)c1=O 2.61 µM
c1csc(-c2nc3ccccc3s2)c1 5.85 µM
c1ccc(-c2cc(-c3ccccc3)[nH]n2)cc1 1.65 µM
CCN=C1S/C(=C\c2sccc2C)C(=O)N1CC 16.5 µM
CC1CN(C(=O)N2CCC(C(=O)NCc3cccs3)CC2)c2ccccc2O1 (configuration not stated) 1.47 µM
Cc1ccc(-c2nc3c4ccccc4[nH]c(=O)n3n2)cc1 1.65 µM
Cc1cs/c(=N\N=C\c2ccc(O)cc2)n1Cc1ccco1 11.7 µM
O=C(CCCn1c(=O)c2cccn2c2ccccc21)NCCc1ccc(Cl)cc1 1.47 µM
O=C(Nc1cccc(Cl)c1)OCc1ccccn1 6.56 µM
CC1CCCCN1C(=O)c1cc2c(=O)n3ccccc3nc2s1 (configuration not stated) 16.5 µM
Cc1cc2cc3c(N)[nH]nc3nc2cc1C 14.7 µM
COc1cccc(C(=O)Nc2ccc3c(c2)OCO3)c1OC 2.07 µM
COc1ccccc1Oc1ncnc2c1cnn2-c1ccccc1 5.85 µM
NC(=O)NC(=O)C(Nc1ccc(N2CCCCC2)cc1)c1ccccc1 (configuration not stated) 13.1 µM
COc1ccccc1-c1nn2c(-c3ccco3)nnc2s1 4.65 µM
O=C1/C(=C/c2ccccc2)CCCc2ccccc21 7.36 µM
O=C(Nc1ccc(Cl)cc1)OCc1ccccn1 5.85 µM
COc1ccccc1N1CCN(C(=O)c2nc(-c3ccc(C)cc3)n3c2CCCCC3)CC1 1.47 µM
CC(=O)c1ccc2c(c1)Cc1cc(C(C)=O)ccc1-2 1.85 µM
O=C(Cn1cccc1C(=O)c1ccccc1)NCc1ccccc1Cl 11.7 µM
Cc1ccc(NC(=O)OCc2cccs2)cc1 1.31 µM
O=C(Nc1ccc(-c2nc3cc(Cl)ccc3o2)cc1)C1CCCO1 (configuration not stated) 0.656 µM
Cc1nn(C)cc1/C=C/C(=O)c1cccs1 13.1 µM
COC(=O)c1ccc(NC(=S)Nc2ccccn2)cc1 2.07 µM
COc1ccc(NC(=S)c2ccccc2)cc1 6.56 µM
CN(c1cc(=O)n2ccccc2n1)C1CCCCC1 13.1 µM
O=C(NNc1nc2cc3c(cc2s1)OCO3)c1ccccc1 13.1 µM
COc1cc(Cl)c(C)cc1NC(=O)c1cccc(OC)c1OC 5.21 µM
Cc1ccccc1-c1nnc(-c2ccc(Cl)cc2)o1 2.07 µM
COc1ccc(/C=C2/CCc3ccccc3C2=O)cc1OC 18.5 µM
Cn1cccc1/C=C1\SC(=O)N(c2ccccc2)C1=O 0.927 µM
COc1ccccc1C1N=C(c2ccccc2C)NO1 (configuration not stated) 7.36 µM
Brc1c(CSc2nc3ccccc3o2)nc2ncccn12 7.36 µM
